# Data taken from article PMC11006913.
# Assays:
# Test in all cases: PBM; 200 nM protein, PBS
# Settings in all cases: dsDNA, one strand shown
# VAX1 [1] = molecular target: VAX1 (Homo sapiens, UniProt Q5SQQ9 86-172)
# VAX1 [2] = molecular target: VAX1 (Homo sapiens, UniProt Q5SQQ9 86-172, T142I)
# VAX1 [3] = molecular target: VAX1 (Homo sapiens, UniProt Q5SQQ9 86-172, K157R)
# PITX2 = PITX2 (Homo sapiens, UniProt Q99697 72-157)
# ALX3 [4] = molecular target: ALX3 (Homo sapiens, UniProt O95076 139-225, N203Q)
# ALX3 [5] = molecular target: ALX3 (Homo sapiens, UniProt O95076 139-225)
# ALX3 [6] = molecular target: ALX3 (Homo sapiens, UniProt O95076 139-225, L168Q)
# ALX3 [7] = molecular target: ALX3 (Homo sapiens, UniProt O95076 139-225, L168V)
# ALX3 [8] = molecular target: ALX3 (Homo sapiens, UniProt O95076 139-225, N203S)
# HOXA4 [9] = molecular target: HOXA4 (Homo sapiens, UniProt Q00056 201-287, W262R)
# HOXA4 [10] = molecular target: HOXA4 (Homo sapiens, UniProt Q00056 201-287, R217L)
# HOXA4 [11] = molecular target: HOXA4 (Homo sapiens, UniProt Q00056 201-287)
# HOXD13 [12] = molecular target: HOXD13 (Homo sapiens, UniProt P35453 263-343, T313R)
# HOXD13 [13] = molecular target: HOXD13 (Homo sapiens, UniProt P35453 263-343)
# HOXD13 [14] = molecular target: HOXD13 (Homo sapiens, UniProt P35453 263-343, T313A)
# MSX2 [15] = molecular target: MSX2 (Homo sapiens, UniProt P35548 130-214, R199I)
# MSX2 [16] = molecular target: MSX2 (Homo sapiens, UniProt P35548 130-214)
# MSX2 [17] = molecular target: MSX2 (Homo sapiens, UniProt P35548 130-214, F161Y)
# ALX1 [18] = molecular target: ALX1 (Homo sapiens, UniProt Q15699 118-204, L144V)
# ALX1 [19] = molecular target: ALX1 (Homo sapiens, UniProt Q15699 118-204, L144R)
# Sequence of ALX1 (Homo sapiens, UniProt Q15699 118-204, L144R) (Q15699 118-204 L144R): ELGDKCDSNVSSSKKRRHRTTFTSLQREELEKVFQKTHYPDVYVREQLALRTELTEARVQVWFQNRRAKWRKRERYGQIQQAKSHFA
# Sequence of ALX3 (Homo sapiens, UniProt O95076 139-225, L168Q) (O95076 139-225 L168Q): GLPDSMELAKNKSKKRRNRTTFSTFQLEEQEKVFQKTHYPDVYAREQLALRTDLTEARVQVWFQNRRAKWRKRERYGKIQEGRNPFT
# Sequence of ALX3 (Homo sapiens, UniProt O95076 139-225, N203Q) (O95076 139-225 N203Q): as the sequence (O95076 139-225 L168Q) above, with Q30L, N65Q counted along it
# Sequence of HOXD13 (Homo sapiens, UniProt P35453 263-343, T313A) (P35453 263-343 T313A): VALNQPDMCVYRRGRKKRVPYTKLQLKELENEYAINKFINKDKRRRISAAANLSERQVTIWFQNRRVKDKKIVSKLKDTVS
# Sequence of HOXD13 (Homo sapiens, UniProt P35453 263-343, T313R) (P35453 263-343 T313R): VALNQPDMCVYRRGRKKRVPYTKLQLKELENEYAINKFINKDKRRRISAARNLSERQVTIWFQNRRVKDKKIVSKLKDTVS
# Sequence of MSX2 (Homo sapiens, UniProt P35548 130-214) (P35548 130-214): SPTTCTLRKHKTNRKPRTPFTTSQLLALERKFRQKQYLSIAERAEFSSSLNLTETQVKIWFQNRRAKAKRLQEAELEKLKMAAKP
# Sequence of VAX1 (Homo sapiens, UniProt Q5SQQ9 86-172, T142I) (Q5SQQ9 86-172 T142I): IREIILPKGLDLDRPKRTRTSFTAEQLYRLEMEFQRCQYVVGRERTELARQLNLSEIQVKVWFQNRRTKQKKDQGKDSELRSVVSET
# Sequence of HOXA4 (Homo sapiens, UniProt Q00056 201-287, R217L) (Q00056 201-287 R217L): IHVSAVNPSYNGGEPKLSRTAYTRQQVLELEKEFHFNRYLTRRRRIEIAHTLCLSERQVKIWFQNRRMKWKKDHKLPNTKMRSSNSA
# Sequence of HOXA4 (Homo sapiens, UniProt Q00056 201-287, W262R) (Q00056 201-287 W262R): as the sequence (Q00056 201-287 R217L) above, with L17R, W62R counted along it
# Sequence of HOXD13 (Homo sapiens, UniProt P35453 263-343) (P35453 263-343): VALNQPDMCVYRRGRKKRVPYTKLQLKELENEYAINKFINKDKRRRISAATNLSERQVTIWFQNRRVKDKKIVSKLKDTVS
# Sequence of ALX3 (Homo sapiens, UniProt O95076 139-225) (O95076 139-225): as the sequence (O95076 139-225 L168Q) above, with Q30L counted along it
# Sequence of ALX1 (Homo sapiens, UniProt Q15699 118-204, L144V) (Q15699 118-204 L144V): as the sequence (Q15699 118-204 L144R) above, with R27V counted along it
# Sequence of ALX3 (Homo sapiens, UniProt O95076 139-225, L168V) (O95076 139-225 L168V): as the sequence (O95076 139-225 L168Q) above, with Q30V counted along it
# Sequence of VAX1 (Homo sapiens, UniProt Q5SQQ9 86-172, K157R) (Q5SQQ9 86-172 K157R): as the sequence (Q5SQQ9 86-172 T142I) above, with I57T, K72R counted along it
# Sequence of VAX1 (Homo sapiens, UniProt Q5SQQ9 86-172) (Q5SQQ9 86-172): as the sequence (Q5SQQ9 86-172 T142I) above, with I57T counted along it
# Sequence of MSX2 (Homo sapiens, UniProt P35548 130-214, R199I) (P35548 130-214 R199I): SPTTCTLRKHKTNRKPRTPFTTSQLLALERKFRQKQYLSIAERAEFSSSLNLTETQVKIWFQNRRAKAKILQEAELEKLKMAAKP
# Sequence of ALX3 (Homo sapiens, UniProt O95076 139-225, N203S) (O95076 139-225 N203S): as the sequence (O95076 139-225 L168Q) above, with Q30L, N65S counted along it
# Sequence of HOXA4 (Homo sapiens, UniProt Q00056 201-287) (Q00056 201-287): as the sequence (Q00056 201-287 R217L) above, with L17R counted along it
# Sequence of MSX2 (Homo sapiens, UniProt P35548 130-214, F161Y) (P35548 130-214 F161Y): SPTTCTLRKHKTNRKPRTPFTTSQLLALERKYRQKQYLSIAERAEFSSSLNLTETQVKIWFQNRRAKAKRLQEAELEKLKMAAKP
sequence,measurement,setting,value
AGATATAC,binding signal,VAX1 [1],"8.24 upbm affinity estimate (log intensity, higher = more binding, comparable within an allelic series)"
same,binding signal,VAX1 [2],"8.22 upbm affinity estimate (log intensity, higher = more binding, comparable within an allelic series)"
same,binding signal,VAX1 [3],"8.23 upbm affinity estimate (log intensity, higher = more binding, comparable within an allelic series)"
CGGCCTGC,binding signal,PITX2,"7.72 upbm affinity estimate (log intensity, higher = more binding, comparable within an allelic series)"
GGGGGGAC,binding signal,VAX1 [1],"6.83 upbm affinity estimate (log intensity, higher = more binding, comparable within an allelic series)"
same,binding signal,VAX1 [2],"7.14 upbm affinity estimate (log intensity, higher = more binding, comparable within an allelic series)"
same,binding signal,VAX1 [3],"7.04 upbm affinity estimate (log intensity, higher = more binding, comparable within an allelic series)"
CGCTGCGC,binding signal,ALX3 [4],"7.75 upbm affinity estimate (log intensity, higher = more binding, comparable within an allelic series)"
same,binding signal,ALX3 [5],"7.66 upbm affinity estimate (log intensity, higher = more binding, comparable within an allelic series)"
same,binding signal,VAX1 [1],"7.4 upbm affinity estimate (log intensity, higher = more binding, comparable within an allelic series)"
same,binding signal,ALX3 [6],"7.68 upbm affinity estimate (log intensity, higher = more binding, comparable within an allelic series)"
same,binding signal,ALX3 [7],"7.68 upbm affinity estimate (log intensity, higher = more binding, comparable within an allelic series)"
same,binding signal,VAX1 [2],"7.38 upbm affinity estimate (log intensity, higher = more binding, comparable within an allelic series)"
same,binding signal,ALX3 [8],"7.74 upbm affinity estimate (log intensity, higher = more binding, comparable within an allelic series)"
same,binding signal,VAX1 [3],"7.41 upbm affinity estimate (log intensity, higher = more binding, comparable within an allelic series)"
GGGGGCCA,binding signal,HOXA4 [9],"9.65 upbm affinity estimate (log intensity, higher = more binding, comparable within an allelic series)"
same,binding signal,HOXA4 [10],"9.62 upbm affinity estimate (log intensity, higher = more binding, comparable within an allelic series)"
same,binding signal,HOXA4 [11],"9.83 upbm affinity estimate (log intensity, higher = more binding, comparable within an allelic series)"
CGGCCACC,binding signal,HOXD13 [12],"9.38 upbm affinity estimate (log intensity, higher = more binding, comparable within an allelic series)"
same,binding signal,HOXD13 [13],"9.42 upbm affinity estimate (log intensity, higher = more binding, comparable within an allelic series)"
same,binding signal,HOXD13 [14],"9.39 upbm affinity estimate (log intensity, higher = more binding, comparable within an allelic series)"
CCCCAGCG,binding signal,MSX2 [15],"9.51 upbm affinity estimate (log intensity, higher = more binding, comparable within an allelic series)"
same,binding signal,MSX2 [16],"9.6 upbm affinity estimate (log intensity, higher = more binding, comparable within an allelic series)"
same,binding signal,MSX2 [17],"9.52 upbm affinity estimate (log intensity, higher = more binding, comparable within an allelic series)"
ACGCCGGG,binding signal,HOXA4 [9],"9.71 upbm affinity estimate (log intensity, higher = more binding, comparable within an allelic series)"
same,binding signal,HOXA4 [10],"9.86 upbm affinity estimate (log intensity, higher = more binding, comparable within an allelic series)"
same,binding signal,HOXA4 [11],"9.92 upbm affinity estimate (log intensity, higher = more binding, comparable within an allelic series)"
CGGGCCGC,binding signal,ALX1 [18],"6.4 upbm affinity estimate (log intensity, higher = more binding, comparable within an allelic series)"
same,binding signal,HOXD13 [12],"9.48 upbm affinity estimate (log intensity, higher = more binding, comparable within an allelic series)"
same,binding signal,ALX1 [19],"6.44 upbm affinity estimate (log intensity, higher = more binding, comparable within an allelic series)"
same,binding signal,HOXD13 [13],"9.34 upbm affinity estimate (log intensity, higher = more binding, comparable within an allelic series)"
same,binding signal,HOXD13 [14],"9.63 upbm affinity estimate (log intensity, higher = more binding, comparable within an allelic series)"
AGCCGGCT,binding signal,ALX1 [18],"6.54 upbm affinity estimate (log intensity, higher = more binding, comparable within an allelic series)"
same,binding signal,ALX3 [4],"7.78 upbm affinity estimate (log intensity, higher = more binding, comparable within an allelic series)"
same,binding signal,ALX1 [19],"6.74 upbm affinity estimate (log intensity, higher = more binding, comparable within an allelic series)"
same,binding signal,ALX3 [5],"8.13 upbm affinity estimate (log intensity, higher = more binding, comparable within an allelic series)"
same,binding signal,ALX3 [6],"7.76 upbm affinity estimate (log intensity, higher = more binding, comparable within an allelic series)"
same,binding signal,ALX3 [7],"7.76 upbm affinity estimate (log intensity, higher = more binding, comparable within an allelic series)"
same,binding signal,ALX3 [8],"7.77 upbm affinity estimate (log intensity, higher = more binding, comparable within an allelic series)"
GTATCATA,binding signal,HOXA4 [9],"10.3 upbm affinity estimate (log intensity, higher = more binding, comparable within an allelic series)"
same,binding signal,HOXA4 [10],"10.6 upbm affinity estimate (log intensity, higher = more binding, comparable within an allelic series)"
same,binding signal,HOXA4 [11],"11 upbm affinity estimate (log intensity, higher = more binding, comparable within an allelic series)"
CAGGCCCG,binding signal,MSX2 [15],"9.39 upbm affinity estimate (log intensity, higher = more binding, comparable within an allelic series)"
same,binding signal,ALX1 [18],"6.27 upbm affinity estimate (log intensity, higher = more binding, comparable within an allelic series)"
same,binding signal,ALX1 [19],"6.24 upbm affinity estimate (log intensity, higher = more binding, comparable within an allelic series)"
same,binding signal,MSX2 [16],"9.3 upbm affinity estimate (log intensity, higher = more binding, comparable within an allelic series)"
same,binding signal,MSX2 [17],"9.36 upbm affinity estimate (log intensity, higher = more binding, comparable within an allelic series)"
CGCGTGGC,binding signal,MSX2 [15],"9.55 upbm affinity estimate (log intensity, higher = more binding, comparable within an allelic series)"
same,binding signal,MSX2 [16],"9.66 upbm affinity estimate (log intensity, higher = more binding, comparable within an allelic series)"
same,binding signal,MSX2 [17],"9.65 upbm affinity estimate (log intensity, higher = more binding, comparable within an allelic series)"
GGCGGACC,binding signal,ALX3 [4],"7.72 upbm affinity estimate (log intensity, higher = more binding, comparable within an allelic series)"
same,binding signal,ALX3 [5],"7.74 upbm affinity estimate (log intensity, higher = more binding, comparable within an allelic series)"
same,binding signal,ALX3 [6],"7.74 upbm affinity estimate (log intensity, higher = more binding, comparable within an allelic series)"
same,binding signal,ALX3 [7],"7.69 upbm affinity estimate (log intensity, higher = more binding, comparable within an allelic series)"
same,binding signal,ALX3 [8],"7.67 upbm affinity estimate (log intensity, higher = more binding, comparable within an allelic series)"
CATGATCA,binding signal,ALX3 [4],"8.19 upbm affinity estimate (log intensity, higher = more binding, comparable within an allelic series)"
same,binding signal,ALX3 [5],"9.26 upbm affinity estimate (log intensity, higher = more binding, comparable within an allelic series)"
same,binding signal,ALX3 [8],"8.21 upbm affinity estimate (log intensity, higher = more binding, comparable within an allelic series)"
GCCAGTCC,binding signal,HOXD13 [12],"9.53 upbm affinity estimate (log intensity, higher = more binding, comparable within an allelic series)"
same,binding signal,HOXD13 [13],"9.55 upbm affinity estimate (log intensity, higher = more binding, comparable within an allelic series)"
same,binding signal,HOXD13 [14],"9.63 upbm affinity estimate (log intensity, higher = more binding, comparable within an allelic series)"
AGCGGCGC,binding signal,HOXD13 [12],"9.52 upbm affinity estimate (log intensity, higher = more binding, comparable within an allelic series)"
same,binding signal,HOXD13 [13],"9.67 upbm affinity estimate (log intensity, higher = more binding, comparable within an allelic series)"
same,binding signal,HOXD13 [14],"9.61 upbm affinity estimate (log intensity, higher = more binding, comparable within an allelic series)"
GCGCTGCC,binding signal,PITX2,"8 upbm affinity estimate (log intensity, higher = more binding, comparable within an allelic series)"
GCAGTGGC,binding signal,VAX1 [1],"7.24 upbm affinity estimate (log intensity, higher = more binding, comparable within an allelic series)"
same,binding signal,VAX1 [2],"7.19 upbm affinity estimate (log intensity, higher = more binding, comparable within an allelic series)"
same,binding signal,VAX1 [3],"7.24 upbm affinity estimate (log intensity, higher = more binding, comparable within an allelic series)"
AGGGCCCG,binding signal,VAX1 [1],"6.78 upbm affinity estimate (log intensity, higher = more binding, comparable within an allelic series)"
same,binding signal,VAX1 [2],"7.02 upbm affinity estimate (log intensity, higher = more binding, comparable within an allelic series)"
same,binding signal,VAX1 [3],"6.91 upbm affinity estimate (log intensity, higher = more binding, comparable within an allelic series)"
